Data from PubChem BioAssay (Tox21).
Unmarked numbers belong to inactive results. The source made the active and inactive calls. Calls follow the shape of the dose curve; as a rule, active = well fitted curve in the direction sought with a large enough effect in the repeat runs; inconclusive = weak or mixed curves; inactive = flat fitted curve, though single readings scatter.
% is scaled to controls: 0 for no effect and ±100 for the full control effect.

Assay: qHTS assay to test for compound auto fluorescence at 590 nm (red) in HEK293 cell free culture (AID 720683)
Settings: cell-free medium autofluorescence, Ex540/Em590 red; series mostly up to 46 µM; fluorescence, % of fluorescent control: at the top concentration
Text: U.S. Tox21 Program National Center for Advancing Translational Sciences [NCATS] NIH Chemical Genomics Center [NCGC] U.S. Environmental Protection Agency [EPA] National Institutes of Environmental Health Sciences [NIEHS] National Toxicology Program [NTP] U.S. Food and Drug Administration [FDA] Tox21 Assay Overview: Compound auto fluorescence often interferes with screening of the compound library against various biological targets and signaling pathways. Some of these compounds may have fluorophoric properties. Such properties may interfere with the assay outputs resulting in false positives and/or negatives. To decrease such complications and ensure the compound activities are relevant in terms of biological response, the Tox21 10K compound library was screened for auto fluorescence. From the fluorophores used as reporter signals in our screening assays, the auto fluorescence equivalencies of compounds against three fluorophores have been evaluated: Triamterene, Fluorescein and Rose Bengal sodium for blue, green and red fluorescence, respectively. The fluorescence intensities were measured using Excitation/Emission wavelengths at 405/460nm, 485/535nm and 540/590nm for blue, green and red labels, respectively. This assay includes the red fluorescence data.
Tox21 Assay Protocol Summary: 5 uL of culture medium (DMEM containing 10% FBS) per well was dispensed into black wall/clear bottom 1536-well plates using a Multidrop Combi Dispenser (ThermoFisher Scientific, Waltham, MA). After 23 nL compound or DMSO vehicle was transferred into assay plate by a pintool work station (Kalypsys, San Diego, CA), fluorescence intensities in the assay plates were measured by an Envision (PerkinElmer, Shelton, CT) plate reader using three labels for measuring blue, green and red fluorescence at […] 460, 535 and 590nm respectively.
In the case of CC(C)N=c1cc2n(-c3ccc(Cl)cc3)c3ccccc3nc-2cc1Nc1ccc(Cl)cc1, the “fluorescence, % of fluorescent control” value is reported as -0.0251% [at 18.6 µM]. For CCC(C)[C@H]1O[C@]2(C=C[C@@H]1C)C[C@@H]1C[C@@H](C/C=C(\C)[C@@H](O[C@H]3C[C@H](OC)[C@@H](O[C@H]4C[C@H](OC)[C@H](NC(C)=O)[C@H](C)O4)[C@H](C)O3)[C@@H](C)/C=C/C=C3\CO[C@@H]4[C@H](O)C(C)=C[C@@H](C(=O)O1)[C@]34O)O2 (stereo not given in full), the Potency was “inactive”. For COCC(=O)Nc1cc(Sc2ccccc2)ccc1N=C(NC(=O)OC)NC(=O)OC, the “fluorescence, % of fluorescent control” value was 0.587%. For CC1CS(=O)(=O)CCN1/N=C/c1ccc([N+](=O)[O-])o1 (stereo not given), the “fluorescence, % of fluorescent control” value was -0.32% [at 18.6 µM]. In the case of CCCC1([C@H](O)C/C=C/[C@H]2[C@H](O)CC(=O)[C@@H]2CCCCCCC(=O)OC)CCC1, the “fluorescence, % of fluorescent control” value is reported as -0.125%. With CCCCCCCCCCCCCCCC(=O)OCCC1CCN(CCCN2c3ccccc3Sc3ccc(S(=O)(=O)N(C)C)cc32)CC1 the “fluorescence, % of fluorescent control” value was 0.364%. For CC#CCC(C)[C@H](O)/C=C/[C@@H]1[C@H]2C/C(=C/CCCC(=O)O)C[C@H]2C[C@H]1O (stereo not given in full), the “fluorescence, % of fluorescent control” value was 0.256%. With CC(=O)Nc1c(I)c(C(=O)N[C@H]2C(O)O[C@H](CO)[C@@H](O)[C@@H]2O)c(I)c(N(C)C(C)=O)c1I (stereo not given in full) the “fluorescence, % of fluorescent control” value was -0.11% [at 18.6 µM]. For COc1ccc(CC2c3cc(OC)c(OC)cc3CC[N+]2(C)CCC(=O)OCCCCCOC(=O)CC[N+]2(C)CCc3cc(OC)c(OC)cc3C2Cc2ccc(OC)c(OC)c2)cc1OC (stereo not given), the “fluorescence, % of fluorescent control” value was 0.187% [at 18.6 µM]. For OC[C@H]1OC([S-])[C@H](O)[C@@H](O)[C@@H]1O.[Au+] (stereo not given in full), the “fluorescence, % of fluorescent control” value was 0.57%. In the case of CC(C)[C@@H]1CC[C@@H](C)C[C@H]1OC(=O)c1ccccc1O, the “fluorescence, % of fluorescent control” value is reported as 0.223%. In the case of CCCCCCCCCCCCCCCC(=O)OCC(COC(=O)CCCCCCCCCCCCCCC)OC(=O)CCCCCCCCCCCCCCC, the “fluorescence, % of fluorescent control” value is reported as 0.208%. For O=[N+]([O-])c1c(Cl)cccc1-c1c[nH]cc1Cl, the “fluorescence, % of fluorescent control” value was -0.475%. With Cc1cccc(C)c1Nc1ncccc1C(=O)O the “fluorescence, % of fluorescent control” value was 0.432%. In the case of CO/N=C(\C(=O)N[C@@H]1C(=O)N2C(C(=O)O)=CCS[C@H]12)c1csc(N)n1, the “fluorescence, % of fluorescent control” value is reported as 0.0891%. With Cc1ccc(C2(O)CCN(CCCC(=O)c3ccc(F)cc3)CC2)cc1 the “fluorescence, % of fluorescent control” value was -0.433%. With CCC(=O)O[C@]1(C(=O)CCl)[C@@H](C)C[C@H]2[C@@H]3C[C@H](F)C4=CC(=O)C=C[C@]4(C)[C@@]3(F)[C@@H](O)C[C@@]21C the “fluorescence, % of fluorescent control” value was 0.207%. With CC(C)(C)NCC(O)CSc1nc(-c2ccc(C(N)=O)s2)cs1 (stereo not given) the “fluorescence, % of fluorescent control” value was -0.611%. For FCOC(C(F)(F)F)C(F)(F)F, the “fluorescence, % of fluorescent control” value was 0.31%. With CCOC(=O)C1=C(COCCN)NC(C)=C(C(=O)OC)C1c1ccccc1Cl (stereo not given) the Potency was “inactive”. For COc1ccc(C2NC(=S)N3C(c4ccc(OC)c(OC)c4)NC(=S)N23)cc1OC (stereo not given), the “fluorescence, % of fluorescent control” value was -0.239%. In the case of Cc1cc(-c2ccc(N=Nc3c(S(=O)(=O)O)cc4cc(S(=O)(=O)O)cc(N)c4c3O)c(C)c2)ccc1N=Nc1c(S(=O)(=O)O)cc2cc(S(=O)(=O)O)cc(N)c2c1O, the “fluorescence, % of fluorescent control” value is reported as 1.06%. With Clc1ccc(COC(Cn2ccnc2)c2ccc(Cl)cc2Cl)c(Cl)c1 (stereo not given) the “fluorescence, % of fluorescent control” value was -0.0283% [at 18.6 µM]. In the case of CCNC(=O)[C@@H]1CCCN1C(=O)[C@H](CCCN=C(N)N)NC(=O)[C@H](CC(C)C)NC(=O)[C@@H](CC(C)C)NC(=O)[C@H](Cc1ccc(O)cc1)NC(=O)[C@H](CO)NC(=O)[C@H](Cc1c[nH]c2ccccc12)NC(=O)[C@H](Cc1cnc[nH]1)NC(=O)[C@@H]1CCC(=O)N1, the “fluorescence, % of fluorescent control” value is reported as 0.353%. In the case of O=C(NNCS(=O)(=O)O)c1ccncc1, the “fluorescence, % of fluorescent control” value is reported as 0.068%. In the case of COC(=O)C1=C(C#N)NC(C)=C(C(=O)OC(C)C)C1c1cccc([N+](=O)[O-])c1 (stereo not given), the “fluorescence, % of fluorescent control” value is reported as -0.404%. In the case of O=C(NNCNNC(=O)c1ccncc1)c1ccncc1, the “fluorescence, % of fluorescent control” value is reported as -0.301%. In the case of COc1ccc(CCNC[C@H](O)c2ccc(O)cc2)cc1OC, the “fluorescence, % of fluorescent control” value is reported as -0.534%. For CCCCC(=O)N(Cc1ccc(-c2ccccc2-c2nn[nH]n2)cc1)[C@@H](C(=O)O)C(C)C, the “fluorescence, % of fluorescent control” value was 0.15%. For CC(C)(C)C(=O)OCOC(=O)[C@@H]1N2C(=O)[C@@H](N=CN3CCCCCC3)[C@H]2SC1(C)C, the “fluorescence, % of fluorescent control” value was 0.164% [at 18.6 µM]. In the case of COC(F)(F)C(Cl)Cl, the “fluorescence, % of fluorescent control” value is reported as 0.298%. For CCC(c1ccccc1)c1noc(CCN(CC)CC)n1 (stereo not given), the “fluorescence, % of fluorescent control” value was -0.108%. With CC(C)[C@H](N)C(=O)OCC(CO)OCn1cnc2c(=O)[nH]c(N)nc21 (stereo not given in full) the “fluorescence, % of fluorescent control” value was 0.198%. With CCOC(=O)Nc1ccc2c(c1)N(C(=O)CN(C)C)c1ccccc1CC2 the “fluorescence, % of fluorescent control” value was 0.4% [at 91.3 µM]. In the case of CC[C@H]1OC(=O)[C@H](C)[C@@H](O[C@H]2C[C@@](C)(OC)[C@@H](O)[C@H](C)O2)[C@H](C)[C@@H](O[C@@H]2O[C@H](C)C[C@H](N(C)C)[C@H]2O)[C@](C)(O)C[C@@H](C)[C@@H]2N[C@@H](COCCOC)O[C@@H]([C@H]2C)[C@]1(C)O, the “fluorescence, % of fluorescent control” value is reported as -0.305%. In the case of CO[C@H]1C[C@H](O[C@@H]2/C(C)=C/C[C@@H]3C[C@@H](C[C@]4(CC[C@H](C)[C@@H](C5CCCCC5)O4)O3)OC(=O)[C@@H]3C=C(C)/C(=N/O)[C@H]4OC/C(=C\C=C\[C@@H]2C)[C@]43O)O[C@@H](C)[C@@H]1O, the “fluorescence, % of fluorescent control” value is reported as 0.163%. In the case of O=C1c2ccccc2C(=O)C1c1ccc(Cl)cc1, the “fluorescence, % of fluorescent control” value is reported as 0.0308%. For C=CCNC1=C2C[C@@H](C)C[C@H](OC)[C@H](O)[C@@H](C)/C=C(\C)[C@H](OC(N)=O)[C@@H](OC)/C=C\C=C(/C)C(=O)NC(=CC1=O)C2=O, the “fluorescence, % of fluorescent control” value was -0.0694%. For CCN(CC)CCOCCOC(=O)C(CC)(CC)c1ccccc1, the “fluorescence, % of fluorescent control” value was -0.392%. With CCCCC/C=C\C/C=C\C/C=C\CCCCC(=O)O the “fluorescence, % of fluorescent control” value was 0.084%.
